Experimental findings from PubChem BioAssay are described below.

In general, inhibition refers to the drop in the measured response relative to a control, in per cent.

Assay [1] has as its system TRPC4 beta (transient receptor potential cation channel C4), mouse. In words: TRPC4 cation channel opening, retest – cell-based, Fluo4 calcium, HEK293 TRPC4beta/mu-opioid, duplicates, 10 µM, confirmation (AID 2426;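 active = fluorescence ratio normalized to control raised more than 50% in primary screen plus both repeat runs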). Particulars: Fluo4 calcium fluorescence, at 10 µM; active compounds read high.
Assay [2] relates to transient receptor potential cation channel C4 beta (TRPC4), mouse. Nature of the assay: TRPC4 cation channel opening, second retest – cell-based, second round, Fluo4, HEK293 TRPC4beta/mu-opioid, 1 µM, confirmation (AID 2461;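 active = primary screen active and over 50% activation in each of two duplicate runs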). The settings on record: Fluo4 calcium fluorescence, at 1 µM; active compounds read high.
For assay [3], the system named is TRPC4 (transient receptor potential cation channel C4 beta), mouse. In words: potentiation of DAMGO EC20 TRPC4 response – cell-based, second round, Fluo-4, HEK293 TRPC4beta/mu-opioid, 1 µM, confirmation (AID 2554;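 active = primary screen hit whose fluorescence ratio, in both repeats, exceeds the weak agonist control mean by 3 SD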). The settings on record: DAMGO EC20, Fluo-4 calcium flux, at 1 µM; active compounds read high. A general note: Calcium flux is commonly read through the fluorescence of an indicator in the cells.

For assay [4], the system named is TRPC4 beta (transient receptor potential cation channel C4), mouse. Nature of the assay: potentiation of DAMGO EC20 TRPC4 response – cell-based, Fluo-4, HEK293 TRPC4beta/mu-opioid, confirmation (AID 2555;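 active = primary screen hit whose calcium fluorescence ratio, in both repeats, exceeds the weak agonist control mean by 3 SD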). The settings on record: DAMGO EC20, Fluo-4 calcium flux, at 10 µM; active compounds read high.
In assay [5] the target is Short transient receptor potential channel 4 (Mus musculus) (UniProt Q9QUQ5). In words: blockers of DAMGO-evoked TRPC4 calcium flux – cell-based, Fluo4, HEK293 TRPC4beta/mu-opioid, confirmation (AID 2636;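 active = calcium signal cut by more than 3 SD below the full-agonist control yet still positive, in both repeats and the earlier primary screen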). The settings on record: at 10 µM; active compounds read high.
For assay [6] the target is unchanged. Nature of the assay: blockers of DAMGO-evoked TRPC4 calcium flux – cell-based, second round, Fluo4, HEK293 TRPC4beta/mu-opioid, 1 µM, confirmation (AID 2637;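 active = calcium signal ratio cut to more than 3 SD under the fully stimulated control mean yet still positive, in both repeats and the primary screen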;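 for inhibition: percent of integrated ratio relative to wells lacking test compound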). Particulars: at 1 µM; active compounds read high.
The target is the same in assay [7]. In words: calcium entry via TRPC4 opening agents – cell-based, HEK293 TRPC4/mu-opioid, Fluo-4 calcium, dose response (AID 434937;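 active = primary screen activator hit with a dose response curve and TRPC4 channel activation at any tested dose; inactive = no activation, no dose response, or not a primary hit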).
Assay [8] has the same target. In words: potentiation of DAMGO-evoked TRPC4 calcium signal – cell-based, HEK293 TRPC4/mu-opioid, Fluo-4 calcium, EC20 DAMGO, dose response (AID 434941;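 active = earlier screen potentiator hit that boosts the TRPC4 ion channel at some dose, with a dose response; inactive = no potentiation, no dose response, or not a prior hit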;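 note: calcium entry triggered by an EC20 dose of DAMGO at the co-expressed mu-opioid receptor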).
In assay [9] the target is Short transient receptor potential channel 6 (Mus musculus) (UniProt Q61143). Nature of the assay: TRPC6 blockade by TRPC4 inhibitor hits – cell-based, HEK293, membrane potential dye, duplicate, selectivity assay for TRPC4 inhibitor project, confirmation (AID 434948;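 active = active in primary screen and both duplicates, each dropping signal beyond three positive-control SD with fluorescence still positive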). The settings on record: HEK293 TRPC6, membrane potential dye fluorescence, at 10 µM, stimulated with maximal-effect acetylcholine; active compounds read high.

Assay [10] shares this target. In words: TRPC6 opening by TRPC4 activator hits – cell-based, HEK293, membrane potential dye, duplicate, selectivity assay for TRPC4 activator project, confirmation (AID 434950).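 For activation: 0% = buffer only wells and 100% = acetylcholine maximal-effect wells.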 Particulars: HEK293 TRPC6, membrane potential fluorescence, at 10 µM; activation: active compounds read high; outcome: activation.
Assay [11] has the same target. Nature of the assay: positive modulators of mouse TRPC6 channel – HEK293 cells, membrane potential dye, duplicate, selectivity assay for TRPC4 potentiator project, confirmation (AID 434952;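 active = compound raising the membrane signal above positive-control mean plus 3 SD in both repeats, and a primary screen hit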). Particulars: HEK293 TRPC6, membrane potential dye fluorescence, at 10 µM, maximal acetylcholine added after compound; active compounds read high.
In assay [12] the target is Short transient receptor potential channel 4 (Mus musculus) (UniProt Q9QUQ5). Nature of the assay: calcium flux activators in TRPC4/5HT1a cells, counter-screen for TRPC4 activator project, cell-based, second counter screen, HEK293 TRPC4/5HT1a, Fluo-4 (AID 434977;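 active = calcium signal rise above buffer-control mean plus 5 SD in both duplicates, and also a hit in the primary screen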). The settings on record: Fluo-4 calcium flux, at 10 µM; active compounds read high.
Assay [13] in a line: serotonin-gated TRPC4 signal block – cell-based, second counter screen, HEK293 TRPC4/5HT1a, Fluo-4, counter-screen for TRPC4 inhibitor project, confirmation (AID 434978;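 active = primary screen active whose calcium signal fell more than 3 SD beyond the full-serotonin control mean in both duplicate plates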;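 for outcome: serotonin given first at submaximal then at maximal dose after compound preincubation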). The settings on record: Fluo-4 calcium flux, at 10 µM, serotonin added to trigger calcium flux; active compounds read high. For orientation: Counterscreens check selectivity or assay interference.
Assay [14] deals with TRPC4 (mouse), co-expressed with 5HT1a in HEK293. In words: enhancement of serotonin-evoked TRPC4 response – cell-based, second counter screen, HEK293 TRPC4/5HT1a, Fluo-4, counter-screen for TRPC4 potentiator project, confirmation (AID 434979;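 active = signal rise over 3 SD above mean of control wells given weak agonist, in both repeats and first screen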). The settings on record: Fluo-4 calcium flux, at 10 µM, serotonin added at its EC20 dose; active compounds read high.
A short description of assay [15]: nonspecific calcium rise without TRPC4 – cell-based, HEK293 mu-opioid receptor line, counter-screen for TRPC4 activator project, confirmation (AID 449723;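 active = hit in primary screen, with calcium signal over 5 SD above buffer well mean in both duplicates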;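 note: counter screen cells carry the mu-opioid receptor alone and lack TRPC4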). The settings on record: HEK293 mu-opioid cells, Fluo-4 calcium fluorescence, at 10 µM; active compounds read high.
Assay [16] in a line: nonspecific potentiation of DAMGO calcium response – cell-based, HEK293 mu-opioid receptor line, counter-screen for TRPC4 allosteric potentiator project, confirmation (AID 449724;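 active = calcium signal rise more than 3 SD above the low-dose agonist control mean, in both duplicate plates and the primary screen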;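 note: HEK293 cells carrying mu-opioid receptor only with no TRPC4 channel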). Particulars: HEK293 mu-opioid receptor cells, Fluo-4 calcium flux, at 10 µM, compound added before EC20 DAMGO stimulus; active compounds read high.

Molecules are shown by their SMILES. For part of these data: Entries with a potency or affinity are not part of this list. Active and inactive are the calls of the source.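 Rule for the calls, unless noted: active = membrane potential signal rise above negative control mean plus 3 SD in both duplicates, also active in the earlier TRPC4 screen; inactive = the rest.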

Sequence of Short transient receptor potential channel 6 (Mus musculus) (Q61143 whole entry, looked up): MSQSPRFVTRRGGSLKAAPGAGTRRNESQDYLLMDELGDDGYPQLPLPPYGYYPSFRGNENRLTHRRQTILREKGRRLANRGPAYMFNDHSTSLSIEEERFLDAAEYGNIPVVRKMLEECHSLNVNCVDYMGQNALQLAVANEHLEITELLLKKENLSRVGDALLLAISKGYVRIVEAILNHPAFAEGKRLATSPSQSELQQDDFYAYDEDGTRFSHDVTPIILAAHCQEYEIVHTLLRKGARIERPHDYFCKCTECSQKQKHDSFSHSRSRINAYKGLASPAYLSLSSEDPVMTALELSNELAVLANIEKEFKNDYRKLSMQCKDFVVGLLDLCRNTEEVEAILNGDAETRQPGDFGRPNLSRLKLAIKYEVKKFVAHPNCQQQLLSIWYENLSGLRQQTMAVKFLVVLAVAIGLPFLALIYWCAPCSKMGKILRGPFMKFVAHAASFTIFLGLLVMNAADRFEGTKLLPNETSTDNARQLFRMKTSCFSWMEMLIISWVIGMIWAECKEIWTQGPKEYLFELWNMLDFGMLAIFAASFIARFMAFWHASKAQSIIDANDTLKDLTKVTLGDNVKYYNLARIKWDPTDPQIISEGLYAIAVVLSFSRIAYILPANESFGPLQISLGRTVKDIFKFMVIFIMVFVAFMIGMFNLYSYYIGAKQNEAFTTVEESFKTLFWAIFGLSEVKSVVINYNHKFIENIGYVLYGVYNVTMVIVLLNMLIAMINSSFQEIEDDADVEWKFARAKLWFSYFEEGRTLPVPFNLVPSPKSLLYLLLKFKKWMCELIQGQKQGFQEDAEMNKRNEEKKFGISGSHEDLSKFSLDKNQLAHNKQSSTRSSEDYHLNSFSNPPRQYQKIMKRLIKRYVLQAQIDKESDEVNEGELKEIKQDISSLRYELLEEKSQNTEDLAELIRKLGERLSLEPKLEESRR
Sequence of Short transient receptor potential channel 4 (Mus musculus) (Q9QUQ5 whole entry, looked up): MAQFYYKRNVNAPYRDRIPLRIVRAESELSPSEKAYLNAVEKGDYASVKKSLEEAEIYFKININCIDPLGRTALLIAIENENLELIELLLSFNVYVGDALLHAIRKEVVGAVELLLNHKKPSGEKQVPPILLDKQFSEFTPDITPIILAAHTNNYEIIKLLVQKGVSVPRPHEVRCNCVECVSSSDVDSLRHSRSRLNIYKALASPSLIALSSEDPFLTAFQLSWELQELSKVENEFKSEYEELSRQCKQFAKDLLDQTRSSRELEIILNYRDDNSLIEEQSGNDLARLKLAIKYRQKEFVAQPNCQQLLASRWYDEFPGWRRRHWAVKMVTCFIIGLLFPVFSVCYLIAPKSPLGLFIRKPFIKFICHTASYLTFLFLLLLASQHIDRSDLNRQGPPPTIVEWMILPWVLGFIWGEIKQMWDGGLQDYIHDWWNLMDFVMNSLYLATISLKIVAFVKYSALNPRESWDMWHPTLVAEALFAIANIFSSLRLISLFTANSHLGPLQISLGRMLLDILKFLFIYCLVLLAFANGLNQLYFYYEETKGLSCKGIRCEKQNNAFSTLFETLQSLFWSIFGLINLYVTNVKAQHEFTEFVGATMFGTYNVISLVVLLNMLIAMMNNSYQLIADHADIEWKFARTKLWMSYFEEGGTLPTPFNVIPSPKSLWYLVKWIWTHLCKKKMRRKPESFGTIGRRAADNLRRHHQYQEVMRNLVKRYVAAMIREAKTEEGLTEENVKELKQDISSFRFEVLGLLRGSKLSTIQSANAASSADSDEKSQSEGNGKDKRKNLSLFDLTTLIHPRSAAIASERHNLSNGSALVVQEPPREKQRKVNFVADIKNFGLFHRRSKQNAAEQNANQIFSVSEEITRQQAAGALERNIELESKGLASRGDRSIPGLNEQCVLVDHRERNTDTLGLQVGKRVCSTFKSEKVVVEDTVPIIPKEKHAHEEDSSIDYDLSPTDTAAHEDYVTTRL

Regarding `COc1ccc(OC)c(Nc2cc(C)nc3ccc(C)cc23)c1`, the result in assay [1], in assay [2], in [3], in [4], in assay [6] and in assay [7] was inactive. Further, the outcome in assay [8], in assay [10], in [11], in assay [12], in [13] and in assay [14] was inactive. For the same compound, the result in [15] and in [16] was inactive. Also, the inhibition in [5] is 38% (active); in assay [9], 41% (active).
On to `CC1CCN(C(C)C(=O)Nc2ccccc2-c2ccccc2)CC1` (stereo not given), for which the result in assay [1], in assay [2], in [3], in assay [4], in assay [7] and in [8] was inactive. The outcome in assay [9], in assay [10], in [11], in assay [12], in [14] and in [15] was inactive. Moreover, the outcome in [16] was inactive. Besides, the inhibition in assay [5] is 82% (active); in [6], 36% (active); in assay [13], 33.1% (active).
As for `O=C(COC(=O)Cn1cnc2ccccc2c1=O)Nc1ccccc1Sc1ccc(Cl)cc1`, the outcome in [1], in assay [2], in [3], in assay [4], in assay [7] and in [8] was inactive. In addition, the compound was classed as inactive in assay [9], in assay [10], in [11], in [12], in [14] and in [15]. Further, in [16], the result was inactive. Moreover, the inhibition in [5] was 62% (active); in assay [6] it was 43% (active); in [13], 26.1% (active).
Take `COC(=O)c1cccc(NC(=S)Nc2cccc(Cl)c2Cl)c1`: the result in [1], in assay [2], in [3], in assay [4], in assay [6] and in [7] was inactive. Also, the result in assay [8], in [9], in assay [10], in assay [11], in assay [12] and in assay [13] was inactive. The outcome in [14], in assay [15] and in assay [16] was inactive. Further, in assay [5], the inhibition was 78% (active).
Turning to `Cc1ccc2nc(C)c3c(c2c1)N(c1ccc(F)cc1)CC3`, the result in assay [1], in [2], in assay [3], in assay [4], in assay [7] and in [8] was inactive. Also, the result in [10], in assay [11], in assay [12], in assay [14], in assay [15] and in [16] was inactive. Moreover, the inhibition in [5] is 90% (active); in assay [6], 71% (active); in assay [9], 25% (active); in [13], 33.8% (active).
As for `CC1CCc2c(sc3ncnc(SCC(=O)Nc4ccc(C(=O)O)cc4)c23)C1` (stereo not given), the result in assay [1], in [2], in assay [3], in assay [4], in assay [7] and in assay [8] was inactive. Besides, the compound was called inactive in assay [9], in assay [10], in assay [11], in [12], in assay [13] and in assay [14]. Also, the result in assay [15] and in assay [16] was inactive. Also, the inhibition in [5] is 88% (active); in assay [6], 45% (active).
As to `COc1ncnc2sc3c(c12)CCCC3`, the result in [1], in [2], in assay [3], in assay [4], in [6] and in [7] was inactive. The outcome in [8], in [9], in [10], in [11], in assay [12] and in assay [13] was inactive. The outcome in assay [14], in assay [15] and in [16] was inactive. The inhibition in assay [5] was 93% (active).
Turning to `CC(=O)N(c1ccc(Cl)cc1)c1c[nH]c2ccccc12`, the outcome in [1], in assay [2], in assay [3], in assay [4], in [6] and in assay [7] was inactive. The result in assay [8], in assay [9], in assay [10], in assay [11], in assay [12] and in assay [14] was inactive. The outcome in assay [15] and in assay [16] was inactive. Moreover, the figures for the inhibition in assay [5] and in assay [13] were 94% (active) and 22.3% (active), respectively.
With `Cc1cc(C)c(S(=O)(=O)c2ccccc2C)c(OCC(C)(C)C)n1`, the result in [1], in [2], in assay [3], in [4], in [7] and in assay [8] was inactive. Besides, the outcome in [9], in assay [10], in [11], in assay [12], in assay [14] and in [15] was inactive. In addition, in assay [16], the outcome was inactive. In addition, the inhibition in [5] is 91% (active); in assay [6] it was 43% (active); in assay [13] it was 15.5% (active).
Regarding `COc1cccc(N2CC(O)=C(c3nc4ccccc4c(=O)[nH]3)C2=N)c1`, the outcome in [1], in assay [2], in [3], in assay [4], in assay [7] and in assay [8] was inactive. Further, the outcome in [9], in [10], in assay [11], in [12], in assay [14] and in [15] was inactive. For the same compound, in assay [16], the result was inactive. The inhibition in assay [5] was 74% (active); in assay [6] it was 47% (active); in assay [13], 37.5% (active).
With `CN(C)CCCNc1c2ccccc2nc2ccccc12`, the result in [1], in assay [2], in [3], in assay [4], in [7] and in [8] was inactive. Besides, the compound was called inactive in [9], in assay [10], in assay [11], in [12], in assay [14] and in assay [15]. The outcome in assay [16] was inactive. Further, the inhibition in assay [5] is 94% (active); in assay [6] it was 62% (active); in [13], 22.7% (active).
For `COc1ccc2nc(NCc3ccccc3)[nH]c2c1`, the outcome in assay [1], in [2], in assay [3], in [4], in assay [7] and in assay [8] was inactive. In addition, the outcome in assay [9], in [10], in [11], in [12], in assay [14] and in [15] was inactive. Besides, the result in [16] was inactive. The inhibition in [5] is 94% (active); in [6], 50% (active); in assay [13] it was 23.6% (active).
With `COc1ccccc1CNCC(c1ccccc1)c1ccccc1`, the outcome in assay [1], in [2], in assay [3], in assay [4], in assay [6] and in assay [7] was inactive. The outcome in [8], in [10], in [11], in assay [12], in [14] and in assay [15] was inactive. In assay [16], the outcome was inactive. The inhibition in [5] was 60% (active); in [9], 55% (active); in [13], 44.3% (active).
Turning to `N=c1c2c(n(Cc3ccc(Cl)cc3)c3c1CCC3)CCC2`, the result in [1], in [2], in [3], in assay [4], in assay [7] and in assay [8] was inactive. The compound was called inactive in [10], in [11], in [12], in assay [14], in [15] and in [16]. Also, the inhibition was 96% (active) in assay [5], 50% (active) in assay [6], 34.5% (active) in assay [9] and 10.6% (active) in [13].
Turning to `O=C(NCCCN1CCOCC1)c1ccc(NC(=O)C2COc3ccccc3O2)cc1` (stereo not given), the result in assay [1], in [2], in [3], in assay [4], in assay [5] and in assay [6] was inactive. Moreover, the outcome in [7], in assay [8], in [9], in assay [11], in assay [12] and in [13] was inactive. The outcome in assay [14], in [15] and in assay [16] was inactive. The activation in assay [10] is 49.5% (active).
